Most compounds without a hit are left out; they make up all but 11% or so of the library.
USP30 inh – inhibitors of human USP30 deubiquitinase | Ubiquitin carboxyl-terminal hydrolase 30 (Homo sapiens), Q70CQ3 | AID 1645860, 2021 | actives 5.3% (n = 47,000) | inhibition, % at 25 µM | purified USP30, Ub-rhodamine cleavage fluorescence
USP28 inh – inhibitors of human USP28 deubiquitinase; Ubiquitin carboxyl-terminal hydrolase 28 (Homo sapiens), Q96RU2; purified USP28, Ub-rhodamine cleavage fluorescence, 30 min; inhibition, % at 25 µM; actives 3% (n = 47,000); AID 1645857, 2021
OTUD3 inh – inhibitors of human OTUD3 deubiquitinase. OTU domain-containing protein 3 (Homo sapiens), Q5T2D3. purified OTUD3, Ub-rhodamine fluorescence, 2 h. AID 1645858, 2021. actives 0.7% (n = 47,000). inhibition, % at 25 µM
Target sequence (Q5T2D3 whole entry, looked up, the tested form may be a part): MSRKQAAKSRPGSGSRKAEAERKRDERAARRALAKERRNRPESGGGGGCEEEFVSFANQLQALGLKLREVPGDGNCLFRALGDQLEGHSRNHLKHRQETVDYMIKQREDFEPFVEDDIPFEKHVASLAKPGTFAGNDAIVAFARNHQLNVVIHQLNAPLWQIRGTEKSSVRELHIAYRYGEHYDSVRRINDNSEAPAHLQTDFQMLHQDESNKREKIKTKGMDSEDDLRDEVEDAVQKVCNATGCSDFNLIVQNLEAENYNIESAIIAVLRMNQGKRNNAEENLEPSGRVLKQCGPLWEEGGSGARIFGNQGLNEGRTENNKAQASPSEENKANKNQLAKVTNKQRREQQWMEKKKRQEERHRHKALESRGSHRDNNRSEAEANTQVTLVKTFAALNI
USP17 inh – inhibitors of human USP17 deubiquitinase; Ubiquitin carboxyl-terminal hydrolase 17-like protein 5 (Homo sapiens), A8MUK1; purified USP17, Ub-rhodamine cleavage fluorescence, 3 h; inhibition, % at 50 µM; actives 6.5% (n = 47,000)
Active calls of the source: *. Cut-off read from the data, not from the text of the source: active = inhibition above about 30%; inactive = the rest.

`COc1cc2cc(CN(Cc3cccnc3)C(=O)Nc3ccc(Cl)cc3)c(=O)[nH]c2cc1OC` gave USP30 inh 39.6*, USP28 inh -13.2, OTUD3 inh -16.3 and USP17 inh 11.5.
`COc1ccc(-n2nnc(C(=O)NCc3ccc(F)cc3F)n2)cc1` gave USP30 inh -2.4, USP28 inh 16.3, OTUD3 inh 9.5 and USP17 inh -3.1.
For CC(C)NC(=O)Cn1c(-c2nc(-c3ccccc3)no2)cccc1=O the results were USP30 inh 13.9, USP28 inh 1.8, OTUD3 inh 5.7 and USP17 inh 10.6.
Screening CCOC(=O)c1c2ccc(OCc3ccc([N+](=O)[O-])cc3)cc2n2ccccc12 returned USP30 inh 8.3, USP28 inh 1.1, OTUD3 inh 3.0 and USP17 inh 24.6.
For COc1ccc(-c2c3c(=O)n(C)c(=O)n(C)c3cn2CCc2ccccc2)cc1 the results were USP30 inh -7.6, USP28 inh -1.9, OTUD3 inh -8.6 and USP17 inh -30.6.
`FC(F)(F)c1ccc(-c2nc(-c3ccc4c(c3)OCCCO4)cs2)cc1` gave USP30 inh 33.4*, USP28 inh 10.8, OTUD3 inh 16.0 and USP17 inh 19.1.
`COc1ccc(CC(=O)N2CCN(c3ccc(Nc4ccccn4)nn3)CC2)cc1` gave USP30 inh -0.1, USP28 inh 36.8* and OTUD3 inh -5.6.
Screening Cn1c(=O)c2c(nc(N3CCN(C(=O)c4ccco4)CC3)n2CCSc2nnnn2-c2ccccc2)n(C)c1=O returned USP30 inh 37.5*, USP28 inh 11.8, OTUD3 inh 8.0 and USP17 inh 1.9.
Cc1nc2scc(C)n2c(=O)c1NC(=O)c1ccco1 was read as USP30 inh 2.2, USP28 inh 2.8, OTUD3 inh 13.4 and USP17 inh -17.5.
For O=C(NC1CCCCCC1)C(Cc1ccccc1)NS(=O)(=O)c1ccc2c(c1)OCCO2 (centres undefined) the results were USP30 inh 1.6, USP28 inh 4.7, OTUD3 inh 0.5 and USP17 inh 48.8*.
For CCOc1ccc(CC(=O)Nc2ccc(-c3cn4cccnc4n3)cc2)cc1 the results were USP30 inh -22.0, USP28 inh 43.8*, OTUD3 inh -6.0 and USP17 inh 67.8*.
O=C(NCCc1cccc(Cl)c1)c1ccc(-c2ccccc2)cc1 was read as USP30 inh 27.6, USP28 inh 15.1, OTUD3 inh 6.0 and USP17 inh 0.6.
`Cc1ccc2cc(CCNC(=O)COc3ccc(Cl)cc3)c(=O)[nH]c2c1` gave USP30 inh 12.7, USP28 inh 1.5, OTUD3 inh 13.6 and USP17 inh 37.5*.
Screening CC(C)c1ccc(NC(=O)c2c(-c3ccccc3)nnc3ccccc23)cc1 returned USP30 inh 23.6, USP28 inh 4.1, OTUD3 inh 3.0 and USP17 inh 8.4.
Screening COc1ccccc1-c1nc(Cn2nnc(C(=O)Nc3cc(C)cc(C)c3)c2N)c(C)o1 returned USP30 inh 35.2*, USP28 inh -0.2, OTUD3 inh -8.7 and USP17 inh 66.1*.
Screening O=C(COc1ccc(F)cc1Br)N1CCSc2ccccc21 returned USP30 inh 13.6, USP28 inh 6.0, OTUD3 inh 11.7 and USP17 inh 12.4.
Cn1c(=O)n([C@@H](Cc2ccccc2)C(=O)NCc2ccc(F)cc2)c(=O)c2ccccc21 was read as USP30 inh 45.8*, USP28 inh 26.2, OTUD3 inh 9.9 and USP17 inh 12.8.
For O=C(NC1CCCN(c2ccccn2)C1)c1cnccn1 (centres undefined) the results were OTUD3 inh -6.3 and USP17 inh -14.7.
For CC1=C(c2ccc(C)c(C)c2)S(=O)(=O)NC1=NCC(=O)NCCc1ccc(C)cc1 the results were USP30 inh 69.0*, USP28 inh 31.8*, OTUD3 inh 8.7 and USP17 inh 14.9.
Cc1cccc2sc(NC(=O)c3nnn(-c4ccc(F)cc4)n3)nc12 was read as USP30 inh 19.3, USP28 inh 15.2, OTUD3 inh 3.0 and USP17 inh 56.2*.
For COc1ccc(NC(=O)Cc2csc(NC(=O)c3ccco3)n2)cc1Cl the results were USP30 inh 26.2, USP28 inh 20.5, OTUD3 inh -14.0 and USP17 inh 49.1*.
O=C(N[C@@H]1CC[C@@H](Oc2cccnc2)[C@H](O)[C@H]1N1CCCCC1)c1cnco1 was read as USP30 inh -63.8, USP28 inh -20.8, OTUD3 inh -17.3 and USP17 inh -23.1.
For Cn1nc(-c2nc(-c3ccccc3)no2)c2c1CCN(C(=O)C1CC1)C2 the results were USP30 inh 68.1*, USP28 inh 12.3, OTUD3 inh 12.7 and USP17 inh 42.5*.
Screening O=c1[nH]ccn2nc3c(c12)CCc1ccccc1-3 returned OTUD3 inh 5.2 and USP17 inh 35.9*.
For CC(C)c1ccc(NC(=O)C2C3C=CC4(O3)C2C(=O)N(C2CC2)C4C(=O)NC2CCCCC2)cc1 (centres undefined) the results were USP30 inh 4.5, USP28 inh 4.8 and OTUD3 inh 7.4.
`CCOc1ccccc1N(C(=O)c1ccc2c(c1)OCCO2)C(C(=O)NC1CCCCC1)c1ccc(F)cc1` (centres undefined) gave USP30 inh 2.2, USP28 inh -4.9, OTUD3 inh 0.0 and USP17 inh 5.8.
O=C(NCc1ccc2c(c1)OCO2)c1cc2occc2c(Nc2ccc(F)cc2)n1 was read as USP30 inh 1.0, USP28 inh -5.2, OTUD3 inh -15.5 and USP17 inh 24.7.
COc1cccc(NS(=O)(=O)c2cc3n(c2)CCN(C)C3=O)c1 was read as USP30 inh -22.3, USP28 inh -6.3 and OTUD3 inh -5.5.
`c1ccc2c(c1)ccc1nnc(-c3ccc4c(c3)OCO4)n12` gave USP30 inh 57.9*, USP28 inh 60.5*, OTUD3 inh 20.0 and USP17 inh 36.9*.
Screening CCCCCC(=O)C(CCCC)c1oc(=O)c(CCCC)c(O)c1CCCC (centres undefined) returned USP30 inh 25.2, USP28 inh 14.4, OTUD3 inh 17.4 and USP17 inh 30.3*.
Screening O=C(CCCc1ccccc1)Nc1nnc(C2CC(=O)N(c3ccccc3)C2)s1 (centres undefined) returned OTUD3 inh 9.5 and USP17 inh 41.1*.
For COc1ccc(NC(=O)Cn2c(=O)n(CCC(=O)NCc3ccccc3)c(=O)c3sccc32)cc1Cl the results were USP30 inh 15.4, USP28 inh 2.2, OTUD3 inh 5.1 and USP17 inh 47.4*.
Screening Cc1ccsc1CN1C[C@@H](O)[C@H](NC(=O)c2cnc[nH]2)C1 returned USP30 inh -5.0, USP28 inh 4.5, OTUD3 inh 5.2 and USP17 inh 2.5.
Screening COc1cc(C2NCCc3cc(OC)c(OC)cc32)ccc1O (centres undefined) returned OTUD3 inh -0.3 and USP17 inh 9.2.
Screening O=C(Oc1cccc(NC2=NS(=O)(=O)c3ccccc32)c1)c1ccc(S(=O)(=O)N2CCCCC2)cc1 returned OTUD3 inh 0.0 and USP17 inh 51.6*.

Assay outcomes from PubChem BioAssay.
